# Tests used:
# Test in all cases: DAPPL (digital affinity profiling via proximity ligation, sequencing); 10 mM Tris-HCl pH 7.5, 50 mM NaCl, 1 mM DTT, 4% glycerol, room temperature, 30 min; GST-TFs on glutathione beads, 16-mer random dsDNA library, 0.1% formaldehyde crosslink after washing; high values mean tight binding
# FLI1 = target: T1, FLI1 (Homo sapiens, UniProt Q01543 1-452); conditions: protein: recombinant; tags: N-terminal GST; dsDNA, one strand shown
# T1 sequence: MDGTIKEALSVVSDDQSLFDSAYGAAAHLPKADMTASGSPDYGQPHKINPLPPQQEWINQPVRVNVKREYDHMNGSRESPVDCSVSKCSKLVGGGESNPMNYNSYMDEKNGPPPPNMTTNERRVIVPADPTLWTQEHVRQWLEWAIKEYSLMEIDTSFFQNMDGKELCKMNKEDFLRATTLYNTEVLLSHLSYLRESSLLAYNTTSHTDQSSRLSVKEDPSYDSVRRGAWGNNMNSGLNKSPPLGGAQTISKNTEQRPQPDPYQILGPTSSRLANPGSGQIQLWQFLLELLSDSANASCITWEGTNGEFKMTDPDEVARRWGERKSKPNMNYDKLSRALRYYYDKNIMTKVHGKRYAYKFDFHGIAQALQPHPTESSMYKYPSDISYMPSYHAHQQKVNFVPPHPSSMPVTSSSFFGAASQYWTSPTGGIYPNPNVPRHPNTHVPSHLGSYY
# Method in brief: (§1)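 Each value of binding signal is a hexamer's read frequency for a factor divided by the same hexamer's frequency in the tag-only sample. Barcoded, bead-captured GST fusions of human transcription factors made in yeast were pooled with that sample and incubated with 200 nmole of a random double-stranded 16-mer DNA library in Tris/NaCl/DTT/glycerol buffer at room temperature for 30 min. Washing, 0.1% formaldehyde crosslinking, proximity ligation, PCR and Illumina NextSeq500 sequencing followed.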
# ELK1 = target: T2, ELK1 (Homo sapiens, UniProt P19419 1-428); conditions: protein: recombinant; tags: N-terminal GST; dsDNA, one strand shown
# T2 sequence: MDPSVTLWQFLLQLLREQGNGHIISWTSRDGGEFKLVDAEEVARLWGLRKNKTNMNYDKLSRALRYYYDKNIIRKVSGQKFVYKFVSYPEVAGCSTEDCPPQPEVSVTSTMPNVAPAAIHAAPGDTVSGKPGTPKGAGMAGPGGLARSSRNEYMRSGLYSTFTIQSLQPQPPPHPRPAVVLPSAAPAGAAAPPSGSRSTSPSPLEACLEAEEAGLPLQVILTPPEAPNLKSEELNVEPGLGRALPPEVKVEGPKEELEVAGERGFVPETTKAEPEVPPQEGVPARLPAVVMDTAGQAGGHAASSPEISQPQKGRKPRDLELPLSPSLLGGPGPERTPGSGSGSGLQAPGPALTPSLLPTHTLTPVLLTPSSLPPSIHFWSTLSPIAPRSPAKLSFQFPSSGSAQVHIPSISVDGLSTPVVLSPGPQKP
# Method in brief: as §1
# GABPA = target: T3, GABPA (Homo sapiens, UniProt Q06546 1-454); conditions: protein: recombinant; tags: N-terminal GST; dsDNA, one strand shown
# T3 sequence: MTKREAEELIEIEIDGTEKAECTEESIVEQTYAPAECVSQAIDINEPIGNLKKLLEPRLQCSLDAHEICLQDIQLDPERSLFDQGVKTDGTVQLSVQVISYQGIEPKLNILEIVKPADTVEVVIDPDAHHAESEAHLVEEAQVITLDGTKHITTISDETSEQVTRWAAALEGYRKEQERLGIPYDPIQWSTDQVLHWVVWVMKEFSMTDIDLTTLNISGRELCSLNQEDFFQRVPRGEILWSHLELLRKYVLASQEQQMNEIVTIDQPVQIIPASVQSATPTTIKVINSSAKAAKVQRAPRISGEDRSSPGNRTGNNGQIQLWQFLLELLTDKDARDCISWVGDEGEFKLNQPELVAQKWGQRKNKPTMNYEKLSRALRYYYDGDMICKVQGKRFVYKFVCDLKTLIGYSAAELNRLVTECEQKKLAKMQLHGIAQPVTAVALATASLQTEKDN
# Method in brief: as §1
# ERG = target: T4, ERG (Homo sapiens, UniProt P11308 1-479); conditions: protein: recombinant; tags: N-terminal GST; dsDNA, one strand shown
# T4 sequence: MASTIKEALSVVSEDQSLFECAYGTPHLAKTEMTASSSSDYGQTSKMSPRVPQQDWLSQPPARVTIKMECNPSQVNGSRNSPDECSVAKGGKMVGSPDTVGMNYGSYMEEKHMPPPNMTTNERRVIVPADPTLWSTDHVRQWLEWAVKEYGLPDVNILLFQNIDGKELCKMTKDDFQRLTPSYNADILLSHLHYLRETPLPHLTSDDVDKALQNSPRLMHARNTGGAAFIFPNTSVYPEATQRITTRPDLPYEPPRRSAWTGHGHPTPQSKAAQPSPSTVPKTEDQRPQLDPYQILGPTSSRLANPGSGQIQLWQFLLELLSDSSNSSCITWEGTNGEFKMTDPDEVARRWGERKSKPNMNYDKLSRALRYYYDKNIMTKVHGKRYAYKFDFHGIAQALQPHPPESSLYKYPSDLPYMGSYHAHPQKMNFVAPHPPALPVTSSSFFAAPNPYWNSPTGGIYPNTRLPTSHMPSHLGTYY
# Method in brief: as §1
# ELF1 = ELF1 (Homo sapiens, UniProt P32519 1-619); conditions: protein: recombinant; tags: N-terminal GST; dsDNA, one strand shown
# Method in brief: as §1
# EHF = target: T5, EHF (Homo sapiens, UniProt Q9NZC4 1-300); conditions: protein: recombinant; tags: N-terminal GST; dsDNA, one strand shown
# T5 sequence: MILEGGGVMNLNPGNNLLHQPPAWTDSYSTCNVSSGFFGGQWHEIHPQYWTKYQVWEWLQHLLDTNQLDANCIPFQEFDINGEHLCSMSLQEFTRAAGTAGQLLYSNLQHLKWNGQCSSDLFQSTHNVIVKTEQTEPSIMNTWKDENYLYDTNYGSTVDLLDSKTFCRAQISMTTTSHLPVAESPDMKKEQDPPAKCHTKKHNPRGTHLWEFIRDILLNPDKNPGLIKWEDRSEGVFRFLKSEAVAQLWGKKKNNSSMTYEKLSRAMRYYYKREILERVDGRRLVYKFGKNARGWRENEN
# Method in brief: as §1
# SPI1 = SPI1 (Homo sapiens, UniProt P17947 1-270); conditions: protein: recombinant; tags: N-terminal GST; dsDNA, one strand shown
# Method in brief: as §1
# SPIB = SPIB (Homo sapiens, UniProt Q01892 1-262); conditions: protein: recombinant; tags: N-terminal GST; dsDNA, one strand shown
# Method in brief: as §1
# ELK3 = target: T6, ELK3 (Homo sapiens, UniProt P41970 1-407); conditions: protein: recombinant; tags: N-terminal GST; dsDNA, one strand shown
# T6 sequence: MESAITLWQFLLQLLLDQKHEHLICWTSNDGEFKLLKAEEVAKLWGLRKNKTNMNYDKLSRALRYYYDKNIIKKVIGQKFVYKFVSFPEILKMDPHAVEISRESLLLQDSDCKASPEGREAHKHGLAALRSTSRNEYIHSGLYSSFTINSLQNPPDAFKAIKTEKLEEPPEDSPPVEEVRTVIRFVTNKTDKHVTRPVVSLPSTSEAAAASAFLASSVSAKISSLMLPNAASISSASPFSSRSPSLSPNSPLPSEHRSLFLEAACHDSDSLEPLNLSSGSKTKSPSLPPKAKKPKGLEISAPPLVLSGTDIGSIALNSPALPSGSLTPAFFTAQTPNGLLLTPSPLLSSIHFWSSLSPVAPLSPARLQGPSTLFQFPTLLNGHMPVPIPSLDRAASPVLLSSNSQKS
# Method in brief: as §1
# FEV = target: T7, FEV (Homo sapiens, UniProt Q99581 1-238); conditions: protein: recombinant; tags: N-terminal GST; dsDNA, one strand shown
# T7 sequence: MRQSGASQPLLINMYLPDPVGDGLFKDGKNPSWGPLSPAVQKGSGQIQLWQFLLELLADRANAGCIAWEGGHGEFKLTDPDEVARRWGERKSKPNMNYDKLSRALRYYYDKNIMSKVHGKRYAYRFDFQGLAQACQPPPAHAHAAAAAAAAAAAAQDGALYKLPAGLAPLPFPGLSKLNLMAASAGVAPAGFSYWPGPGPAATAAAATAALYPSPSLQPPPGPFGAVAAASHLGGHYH
# Method in brief: as §1
# ETV5 = ETV5 (Homo sapiens, UniProt P41161 1-510); conditions: protein: recombinant; tags: N-terminal GST; dsDNA, one strand shown
# Method in brief: as §1
# HSF1 = HSF1 (Homo sapiens, UniProt Q00613 1-529); conditions: protein: recombinant; tags: N-terminal GST; chain copies: 3; dsDNA, one strand shown
# Method in brief: as §1
# SPIC = target: T8, SPIC (Homo sapiens, UniProt Q8N5J4 1-248); conditions: protein: recombinant; tags: N-terminal GST; dsDNA, one strand shown
# T8 sequence: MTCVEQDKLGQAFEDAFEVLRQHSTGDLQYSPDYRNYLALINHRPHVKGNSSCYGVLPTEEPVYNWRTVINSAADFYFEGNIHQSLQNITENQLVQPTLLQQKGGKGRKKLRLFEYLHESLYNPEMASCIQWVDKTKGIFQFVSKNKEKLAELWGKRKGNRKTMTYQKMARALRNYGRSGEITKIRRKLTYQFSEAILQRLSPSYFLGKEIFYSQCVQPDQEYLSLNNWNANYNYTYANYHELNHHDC
# Method in brief: as §1
# ELF4 = ELF4 (Homo sapiens, UniProt Q99607 1-663); conditions: protein: recombinant; tags: N-terminal GST; dsDNA, one strand shown
# Method in brief: as §1
# ELK4 = target: T9, ELK4 (Homo sapiens, UniProt P28324-2 1-405); conditions: protein: recombinant; tags: N-terminal GST; dsDNA, one strand shown
# T9 sequence: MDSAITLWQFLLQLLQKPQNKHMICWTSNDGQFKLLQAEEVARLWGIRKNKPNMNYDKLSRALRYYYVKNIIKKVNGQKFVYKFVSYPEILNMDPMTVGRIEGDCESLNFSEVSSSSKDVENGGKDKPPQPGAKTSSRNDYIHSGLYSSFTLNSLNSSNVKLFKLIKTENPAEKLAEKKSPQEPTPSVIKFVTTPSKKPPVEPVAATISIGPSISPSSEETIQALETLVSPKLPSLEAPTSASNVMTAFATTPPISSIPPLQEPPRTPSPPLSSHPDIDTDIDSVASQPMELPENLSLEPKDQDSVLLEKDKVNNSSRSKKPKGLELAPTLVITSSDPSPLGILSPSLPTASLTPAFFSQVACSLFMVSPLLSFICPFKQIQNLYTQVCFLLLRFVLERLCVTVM
# Method in brief: as §1
# ETV2 = target: T10, ETV2 (Homo sapiens, UniProt O00321 1-342); conditions: protein: recombinant; tags: N-terminal GST; dsDNA, one strand shown
# T10 sequence: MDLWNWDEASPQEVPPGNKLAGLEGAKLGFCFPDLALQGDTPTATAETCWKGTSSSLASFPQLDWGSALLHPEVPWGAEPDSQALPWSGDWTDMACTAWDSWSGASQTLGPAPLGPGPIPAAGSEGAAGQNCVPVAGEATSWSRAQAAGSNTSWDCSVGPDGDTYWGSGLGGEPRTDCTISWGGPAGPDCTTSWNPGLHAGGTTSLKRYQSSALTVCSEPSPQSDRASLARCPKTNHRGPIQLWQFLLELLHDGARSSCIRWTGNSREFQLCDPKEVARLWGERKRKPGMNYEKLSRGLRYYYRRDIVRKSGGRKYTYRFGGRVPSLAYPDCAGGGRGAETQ
# Method in brief: as §1
# ELF3 = target: T11, ELF3 (Homo sapiens, UniProt P78545 1-371); conditions: protein: recombinant; tags: N-terminal GST; dsDNA, one strand shown
# T11 sequence: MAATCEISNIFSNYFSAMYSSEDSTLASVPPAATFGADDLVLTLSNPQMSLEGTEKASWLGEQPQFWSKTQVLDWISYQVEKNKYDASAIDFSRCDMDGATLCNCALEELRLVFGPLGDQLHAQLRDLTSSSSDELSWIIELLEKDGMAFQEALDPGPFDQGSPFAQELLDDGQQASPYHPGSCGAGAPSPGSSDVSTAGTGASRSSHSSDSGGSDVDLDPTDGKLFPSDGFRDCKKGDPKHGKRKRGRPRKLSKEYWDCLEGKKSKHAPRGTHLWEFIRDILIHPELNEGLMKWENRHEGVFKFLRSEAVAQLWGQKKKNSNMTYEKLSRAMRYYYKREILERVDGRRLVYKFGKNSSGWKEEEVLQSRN
# Method in brief: as §1
# CRX = CRX (Homo sapiens, UniProt O43186 1-299); conditions: protein: recombinant; tags: N-terminal GST; dsDNA, one strand shown
# Method in brief: as §1
# ETV1 = ETV1 (Homo sapiens, UniProt P50549 1-477); conditions: protein: recombinant; tags: N-terminal GST; dsDNA, one strand shown
# Method in brief: as §1
# Sequence of CRX (O43186 whole entry): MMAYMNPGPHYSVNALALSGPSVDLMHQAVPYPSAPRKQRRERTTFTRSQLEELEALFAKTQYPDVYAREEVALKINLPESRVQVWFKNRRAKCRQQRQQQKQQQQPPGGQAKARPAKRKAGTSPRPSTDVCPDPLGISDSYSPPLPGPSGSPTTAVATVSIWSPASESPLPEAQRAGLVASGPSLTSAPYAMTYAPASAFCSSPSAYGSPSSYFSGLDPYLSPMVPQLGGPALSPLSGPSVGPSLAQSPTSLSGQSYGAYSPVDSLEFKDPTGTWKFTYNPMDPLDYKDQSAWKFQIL
# Sequence of SPIB (Q01892 whole entry): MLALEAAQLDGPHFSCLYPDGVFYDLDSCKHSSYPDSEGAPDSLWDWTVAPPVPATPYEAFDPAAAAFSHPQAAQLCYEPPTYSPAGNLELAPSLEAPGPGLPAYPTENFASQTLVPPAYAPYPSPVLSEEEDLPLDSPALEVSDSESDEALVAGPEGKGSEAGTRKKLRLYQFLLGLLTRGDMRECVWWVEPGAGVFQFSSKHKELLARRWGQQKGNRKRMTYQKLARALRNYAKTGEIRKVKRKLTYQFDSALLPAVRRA
# Sequence of HSF1 (Q00613 whole entry): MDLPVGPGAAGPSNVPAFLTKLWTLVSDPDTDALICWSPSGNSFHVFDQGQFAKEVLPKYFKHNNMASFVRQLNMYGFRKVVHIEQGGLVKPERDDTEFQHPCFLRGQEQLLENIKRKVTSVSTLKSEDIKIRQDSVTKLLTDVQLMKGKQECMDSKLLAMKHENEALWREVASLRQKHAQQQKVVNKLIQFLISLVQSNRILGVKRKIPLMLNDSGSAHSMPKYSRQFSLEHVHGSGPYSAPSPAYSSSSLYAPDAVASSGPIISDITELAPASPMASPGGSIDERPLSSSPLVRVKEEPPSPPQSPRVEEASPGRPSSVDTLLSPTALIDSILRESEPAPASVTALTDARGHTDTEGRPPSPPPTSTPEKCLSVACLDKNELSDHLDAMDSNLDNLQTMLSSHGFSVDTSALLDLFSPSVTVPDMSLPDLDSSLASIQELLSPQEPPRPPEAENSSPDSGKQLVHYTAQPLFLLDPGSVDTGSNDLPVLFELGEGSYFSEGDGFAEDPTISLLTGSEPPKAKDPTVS
# Sequence of ELF4 (Q99607 whole entry): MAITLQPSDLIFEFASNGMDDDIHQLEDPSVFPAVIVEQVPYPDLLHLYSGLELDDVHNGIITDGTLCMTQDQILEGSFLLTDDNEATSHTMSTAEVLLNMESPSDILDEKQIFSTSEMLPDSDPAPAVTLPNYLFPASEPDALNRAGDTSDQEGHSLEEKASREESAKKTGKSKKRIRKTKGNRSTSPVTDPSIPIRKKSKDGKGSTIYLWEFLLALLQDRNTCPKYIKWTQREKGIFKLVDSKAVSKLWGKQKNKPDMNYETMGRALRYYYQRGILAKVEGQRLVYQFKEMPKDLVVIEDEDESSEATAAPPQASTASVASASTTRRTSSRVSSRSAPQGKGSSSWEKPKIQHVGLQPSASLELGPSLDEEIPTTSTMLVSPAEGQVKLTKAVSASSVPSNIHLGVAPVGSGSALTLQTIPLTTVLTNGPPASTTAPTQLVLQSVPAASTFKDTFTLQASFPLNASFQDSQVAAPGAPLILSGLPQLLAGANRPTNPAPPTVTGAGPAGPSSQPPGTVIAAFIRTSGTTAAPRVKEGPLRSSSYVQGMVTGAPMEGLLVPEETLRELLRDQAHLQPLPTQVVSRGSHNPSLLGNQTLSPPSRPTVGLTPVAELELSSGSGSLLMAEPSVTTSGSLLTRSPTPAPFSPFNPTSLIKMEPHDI
# Sequence of ETV5 (P41161 whole entry): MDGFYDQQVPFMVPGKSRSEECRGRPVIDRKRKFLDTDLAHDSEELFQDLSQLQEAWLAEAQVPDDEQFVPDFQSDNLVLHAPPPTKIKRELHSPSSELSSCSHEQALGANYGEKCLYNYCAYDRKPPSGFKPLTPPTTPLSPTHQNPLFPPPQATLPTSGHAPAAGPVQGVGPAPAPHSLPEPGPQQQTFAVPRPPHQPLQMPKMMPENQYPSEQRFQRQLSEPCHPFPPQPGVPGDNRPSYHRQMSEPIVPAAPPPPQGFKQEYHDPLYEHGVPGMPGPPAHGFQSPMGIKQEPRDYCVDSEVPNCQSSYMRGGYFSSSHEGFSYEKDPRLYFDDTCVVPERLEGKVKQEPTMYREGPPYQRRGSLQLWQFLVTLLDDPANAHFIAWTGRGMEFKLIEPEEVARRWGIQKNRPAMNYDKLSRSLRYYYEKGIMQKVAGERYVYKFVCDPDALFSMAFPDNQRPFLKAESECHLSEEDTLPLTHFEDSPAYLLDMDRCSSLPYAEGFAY
# Sequence of ETV1 (P50549 whole entry): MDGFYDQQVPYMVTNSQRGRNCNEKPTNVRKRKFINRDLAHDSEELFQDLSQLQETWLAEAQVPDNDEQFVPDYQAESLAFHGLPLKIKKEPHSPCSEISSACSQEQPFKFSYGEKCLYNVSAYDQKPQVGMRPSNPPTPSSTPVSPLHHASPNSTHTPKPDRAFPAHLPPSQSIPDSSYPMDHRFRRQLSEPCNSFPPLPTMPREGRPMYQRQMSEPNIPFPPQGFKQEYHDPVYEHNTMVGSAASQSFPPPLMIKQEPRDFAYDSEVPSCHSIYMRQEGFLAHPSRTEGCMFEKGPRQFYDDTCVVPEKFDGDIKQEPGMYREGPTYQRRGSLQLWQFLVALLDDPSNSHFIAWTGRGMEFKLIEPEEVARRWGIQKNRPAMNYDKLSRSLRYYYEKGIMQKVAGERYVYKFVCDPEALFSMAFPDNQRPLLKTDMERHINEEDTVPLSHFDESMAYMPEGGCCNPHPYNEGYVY
# Sequence of ELF1 (P32519 whole entry): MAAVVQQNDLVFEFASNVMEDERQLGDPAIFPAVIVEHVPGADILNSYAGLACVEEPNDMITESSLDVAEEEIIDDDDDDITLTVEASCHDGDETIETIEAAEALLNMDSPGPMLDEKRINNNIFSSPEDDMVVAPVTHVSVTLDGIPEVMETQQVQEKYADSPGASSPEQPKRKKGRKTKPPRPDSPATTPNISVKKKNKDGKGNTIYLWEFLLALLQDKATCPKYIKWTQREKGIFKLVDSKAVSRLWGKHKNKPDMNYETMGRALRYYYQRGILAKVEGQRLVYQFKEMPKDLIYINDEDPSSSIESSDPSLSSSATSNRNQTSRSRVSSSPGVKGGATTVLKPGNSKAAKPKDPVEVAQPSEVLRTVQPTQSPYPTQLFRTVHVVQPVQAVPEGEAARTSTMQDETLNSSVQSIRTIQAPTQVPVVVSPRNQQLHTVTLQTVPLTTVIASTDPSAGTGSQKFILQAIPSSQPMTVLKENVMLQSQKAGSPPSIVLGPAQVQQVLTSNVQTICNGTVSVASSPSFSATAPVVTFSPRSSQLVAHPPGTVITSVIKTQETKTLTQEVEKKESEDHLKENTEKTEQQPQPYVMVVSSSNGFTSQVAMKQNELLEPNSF
sequence,measurement,setting,value
GTTTAA,binding signal,FLI1,"1.19 fold enrichment (6-mer frequency, TF over GST control)"
same,binding signal,ELK1,"1.19 fold enrichment (6-mer frequency, TF over GST control)"
same,binding signal,GABPA,"1.13 fold enrichment (6-mer frequency, TF over GST control)"
same,binding signal,ERG,"1.13 fold enrichment (6-mer frequency, TF over GST control)"
same,binding signal,ELF1,"1.13 fold enrichment (6-mer frequency, TF over GST control)"
same,binding signal,EHF,"1.17 fold enrichment (6-mer frequency, TF over GST control)"
same,binding signal,SPI1,"1.16 fold enrichment (6-mer frequency, TF over GST control)"
same,binding signal,SPIB,"1.27 fold enrichment (6-mer frequency, TF over GST control)"
same,binding signal,ELK3,"1.26 fold enrichment (6-mer frequency, TF over GST control)"
same,binding signal,FEV,"1.11 fold enrichment (6-mer frequency, TF over GST control)"
same,binding signal,ETV5,"1.07 fold enrichment (6-mer frequency, TF over GST control)"
same,binding signal,HSF1,"1.28 fold enrichment (6-mer frequency, TF over GST control)"
same,binding signal,SPIC,"1.02 fold enrichment (6-mer frequency, TF over GST control)"
same,binding signal,ELF4,"1.1 fold enrichment (6-mer frequency, TF over GST control)"
same,binding signal,ELK4,"1.14 fold enrichment (6-mer frequency, TF over GST control)"
same,binding signal,ETV2,"1.23 fold enrichment (6-mer frequency, TF over GST control)"
same,binding signal,ELF3,"1.05 fold enrichment (6-mer frequency, TF over GST control)"
same,binding signal,CRX,"1.79 fold enrichment (6-mer frequency, TF over GST control)"
same,binding signal,ETV1,"1.14 fold enrichment (6-mer frequency, TF over GST control)"

# Reference: article PMC7862700, “An all-to-all approach to the identification of sequence-specific readers for epigenetic DNA modifications on cytosine”
